The text below walks through data of PubChem BioAssay (NCATS).

The nature of experiment [1]: Quantitative High-Throughput drug screen in 47 multiple myeloma cell lines against the NCATS MIPE library collection: KHM11_PLB cell viability assay (AID 1918962). Also: nearly all actives have a fitted effect of over 35% in size. In short, it runs like this:
(§1)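 Myeloma cell lines, 500 cells per well, exposed to MIPE 4.0 library compounds for 48 h at 37C, 5% CO2. Viability from ATP by CellTiter-Glo luminescence; normalised to DMSO (100%) and media-only (0%) wells.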

A short description of experiment [2]: Quantitative High-Throughput drug screen in 47 multiple myeloma cell lines against the NCATS MIPE library collection: JIM3_ECACC cell viability assay (AID 1918963; also: nearly all actives have a fitted effect of over 35% in size). In a few lines: as §1
Experiment [3] in a line: Quantitative High-Throughput drug screen in 47 multiple myeloma cell lines against the NCATS MIPE library collection: INA6_PLB cell viability assay (AID 1918965; also: nearly all actives have a fitted effect of over 55% in size). In short, it runs like this: as §1
Experiment [4] is described as follows: Quantitative High-Throughput drug screen in 47 multiple myeloma cell lines against the NCATS MIPE library collection: JJN3_DSMZ cell viability assay (AID 1918966; also: nearly all actives have a fitted effect of over 50% in size). In a few lines:
(§2)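 Steps: seed 500 cells per well; pin-transfer MIPE 4.0 library; incubate 48 h at 37C, 5% CO2, humidified; add CellTiter-Glo, 5 min room temperature; read luminescence.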

A short description of experiment [5]: Quantitative High-Throughput drug screen in 47 multiple myeloma cell lines against the NCATS MIPE library collection: Karpas25_ECACC cell viability assay (AID 1918968; also: nearly all actives have a fitted effect of over 35% in size). In a few lines:
as §2

Experiment [6] can be described thus: Quantitative High-Throughput drug screen in 47 multiple myeloma cell lines against the NCATS MIPE library collection: KMS27_JCRB cell viability assay (AID 1918970). Also: nearly all actives have a fitted effect of over 30% in size. The note with it: KMS27 myeloma cells, CellTiter-Glo ATP viability, 48 h; viability (% of DMSO): at 45.8 µM (top of the series). In short, it runs like this: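 ATP-based viability (CellTiter-Glo luminescence) is measured in cells treated 48 h with approved and investigational drugs at 37 °C. Controls are DMSO-only wells for full viability and media-only wells for none.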
A general note: In ATP-based viability assays light output follows the ATP content of the culture.

Experiment [7] in a line: Quantitative High-Throughput drug screen in 47 multiple myeloma cell lines against the NCATS MIPE library collection: KMS12BM_JCRB cell viability assay (AID 1918971). Also: nearly all actives have a fitted effect of over 35% in size. In short, it runs like this: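 CellTiter-Glo luminescence (ATP) after 48 h compound exposure, 37C/5% CO2; 500 cells/well; MIPE 4.0 approved/investigational drugs pinned in; DMSO = 100%, media only = 0% viability.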

Experiment [8] can be described thus: Quantitative High-Throughput drug screen in 47 multiple myeloma cell lines against the NCATS MIPE library collection: KMS12PE_JCRB cell viability assay (AID 1918972). Also: nearly all actives have a fitted effect of over 30% in size. In a few lines:
as §1

Experiment [9] is described as follows: Quantitative High-Throughput drug screen in 47 multiple myeloma cell lines against the NCATS MIPE library collection: H1112_PLB cell viability assay (AID 1918967; also: nearly all actives have a fitted effect of over 30% in size). In a few lines: as §2
The nature of experiment [10]: Quantitative High-Throughput drug screen in 47 multiple myeloma cell lines against the NCATS MIPE library collection: JIM1_ECACC cell viability assay (AID 1918964). In short, it runs like this: as §2

Records with an inconclusive call do not appear. Activity calls are given as the source filed them. Calls follow the shape of the dose curve; as a rule, active = well fitted curve in the direction sought with a large enough effect; inconclusive = small, poorly fitted or top-dose-only effect, or another doubt; inactive = no such curve, though single readings can be large; an effect the other way counts as inactive or inconclusive.
Potency is read from the fitted curve at half-maximal effect.

On to `COC1CCC(C(=O)c2ccc3nc4c(cc3c2)CCCO4)CC1` (stereo not given), for which the Potency was 9.35 µM (active) in experiment [1]; 14.8 µM (active) in experiment [2]; 13.2 µM (active) in [3]; 20.9 µM (active) in experiment [4]; 18.7 µM (active) in [5]; 18.7 µM (active) in [6]. For the same molecule, the Potency in experiment [7] was 20.9 µM (active); in experiment [8], 14.8 µM (active).

In the case of `CN(C)CCOc1cc(-c2cn[nH]c2)ccc1NC(=O)C1COc2ccccc2O1` (stereo not given), the Potency entry in [1] and in experiment [9] was “inactive” throughout. The Potency was 18.7 µM (active) in experiment [2] and 13.2 µM (active) in experiment [3].

Regarding `NC(=O)c1ncn([C@@H]2O[C@H](CO)[C@@H](O)[C@@H]2O)n1`, the Potency entry in experiment [1], in [2], in experiment [3], in [9], in experiment [5] and in experiment [6] was “inactive” in each case. The Potency result in [8] was “inactive”.

`O=C1C(c2c(O)[nH]c3ccccc23)=Nc2ccccc21`: the Potency result in experiment [1], in [2], in experiment [3] and in experiment [6] was “inactive” throughout. The figures for the Potency in experiment [4], in experiment [5] and in experiment [7] were 6.62 µM (active), 6.62 µM (active) and 5.9 µM (active), respectively.

With `C[C@]12CCC3=C4CCC(=O)C=C4CC[C@@H]3[C@H]1CC[C@@]2(O)CC#N`, the Potency result in experiment [1], in experiment [2], in [9] and in experiment [6] was “inactive” each time.

For `CNC1[C@H](O)C(O[C@@H]2C(O)C(O[C@H]3O[C@H]([C@@H](C)NC)CC[C@H]3N)[C@@H](N)C[C@H]2N)OC[C@]1(C)O` (stereo not given in full), the Potency entry in [1], in experiment [2], in experiment [3], in [9], in [5] and in experiment [6] was “inactive” in each case. Besides, the Potency result in experiment [7] and in experiment [8] was “inactive” throughout.

As to `CCN(CCO)CCCOc1ccc2c(Nc3cc(CC(=O)Nc4cccc(F)c4)[nH]n3)ncnc2c1`, the Potency entry in experiment [1], in experiment [2], in [9] and in experiment [5] was “inactive” in each case. The Potency is 0.0743 µM (active) in [3], 0.0083 µM (active) in experiment [6] and 0.209 µM (active) in experiment [7].

For `COc1ccc(CCC(=O)Nc2nc3ccc(Cl)cc3s2)cc1OC`, the Potency result in [1], in experiment [4], in [6] and in experiment [8] was “inactive” throughout. In addition, in experiment [2], the Potency was 14.8 µM (active).

Take `CC[C@H](C)n1cc(C)c2c(C(=O)NCc3c(C)cc(C)[nH]c3=O)cc(-c3ccc(N4CCNCC4)nc3)cc21`: the Potency is 29.6 µM (active) in experiment [1], 18.7 µM (active) in experiment [3] and 23.5 µM (active) in experiment [5]. Besides, the Potency result in experiment [10] and in experiment [8] was “inactive” throughout.

For the molecule `CC[C@H]1OC(=O)[C@H](C)[C@@H](O[C@H]2C[C@@](C)(OC)[C@@H](O)[C@H](C)O2)[C@H](C)[C@@H](O[C@@H]2O[C@H](C)C[C@H](N(C)C)[C@H]2O)[C@](C)(O)C[C@H](C)C(=NOCOCCOC)[C@H](C)[C@@H](O)[C@]1(C)O`, the Potency entry in experiment [1], in experiment [10], in experiment [9], in [5], in [6] and in [8] was “inactive” in each case. For the same molecule, in experiment [4], the Potency is 13.2 µM (active).

For the molecule `O=C1NC(=O)C(c2cnc3ccccn23)=C1c1cn2c3c(cccc13)CN(C(=O)N1CCOCC1)CC2`, the Potency in experiment [1] was 0.001 µM (active); in experiment [3], 0.001 µM (active); in experiment [9], 1.48 µM (active); in experiment [5], 0.001 µM (active); in experiment [8], 0.001 µM (active).

For `Cc1cccc(-c2[nH]c(C(C)(C)C)nc2-c2ccc3c(c2)OCO3)n1`, the Potency in experiment [1] is 1.18 µM (active); in experiment [10] it was 6.62 µM (active); in experiment [3], 2.64 µM (active); in experiment [4], 14.8 µM (active); in experiment [9], 1.32 µM (active); in [5] it was 0.526 µM (active). Also, the Potency in experiment [6] was 1.32 µM (active); in experiment [7], 18.7 µM (active); in experiment [8], 3.72 µM (active).

Consider `CCC[C@H](Nc1nc(-c2ccc(NC(=O)NCC)c(OC)c2)ncc1C)c1cccnc1`, for which, in [1], the Potency entry was “inactive”. Besides, the Potency in experiment [3] is 0.001 µM (active); in experiment [4], 0.0235 µM (active); in experiment [9], 0.0047 µM (active); in [6], 0.001 µM (active).

With `C#C[C@]1(O)CC[C@H]2[C@H]3CCc4cc(OC)ccc4[C@H]3CC[C@@]21C`, the Potency is 18.7 µM (active) in [1], 16.6 µM (active) in [3] and 18.7 µM (active) in experiment [7]. For the same molecule, the Potency result in experiment [9] was “inactive”.
